Experimental data published in PubChem BioAssay AID651744 (Broad Institute, 2012).
The whole screen tested about 5,600 compounds, of which about 3,100 (55%) were called active. About 3% were inconclusive and are not listed. So high a share suggests a set chosen from earlier hits. Only a sample is shown. Unmarked numbers belong to inactive results.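 How the source made its calls: active means mean loss of cell viability signal at or above a set limit, and enough replicates individually reaching it; inconclusive means meets only the mean limit or only the replicate share; inactive means meets neither condition.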

Assay: viability loss of mouse 3T3 cells – cell-based, cherry-pick, single point, set 2, cytotoxicity control, confirmation (AID 651744);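 further: 0% = median of neutral control wells and 100% = median of positive control wells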
Details: NIH/3T3 viability, CellTiter-Glo ATP luminescence, 90 h; at 24.9 µM; stronger effect = higher value

Compound | inhibition
C[C@@H]1CN([C@@H](C)CO)C(=O)c2cc(NC(=O)Cc3ccccc3)ccc2O[C@@H]1CN(C)Cc1ccc(Oc2ccccc2)cc1 | 104% (active)
O=C(c1ccccc1F)N1C[C@H]2[C@@H](c3ccccc31)[C@@H](CO)N2C(=O)c1ccc(F)cc1 | 9.61%
C[C@H]1CN([C@@H](C)CO)S(=O)(=O)c2ccc(C#Cc3cccc(F)c3)cc2O[C@@H]1CN(C)S(=O)(=O)c1cn(C)cn1 | 77.2% (active)
C[C@H]1CN([C@@H](C)CO)C(=O)c2cc(C#CC3CCCCC3)cnc2O[C@H]1CN(C)S(=O)(=O)c1ccccc1 | 62.7% (active)
O=C(Nc1ccc(Cl)cc1)N[C@@H]1CC[C@@H](CCNC(=O)c2ccccc2F)O[C@H]1CO | 4.33%
C[C@@H]1CN([C@H](C)CO)S(=O)(=O)c2ccc(C#Cc3ccncc3)cc2O[C@@H]1CN(C)S(=O)(=O)c1ccc(F)cc1 | 27.4% (active)
CNC[C@H]1OCCCC[C@H](C)Oc2ccc(NC(=O)Nc3c(C)noc3C)cc2C(=O)N([C@H](C)CO)C[C@H]1C | 11.5%
O=S(=O)(Cc1ccccc1)N1CCCCN2[C@@H](CO)[C@@H](c3ccc(-c4ccc(F)cc4)cc3)[C@@H]2C1 | 105% (active)
COc1ccc(-c2ccc3c(c2)[C@@H]2[C@@H](CCN2C(=O)Cc2ccccn2)[C@H](CO)N3C)cc1 | 9.06%
CC(=O)N(C)C[C@H]1Oc2cc(C#CCN(C)C)ccc2S(=O)(=O)N([C@@H](C)CO)C[C@@H]1C | 16.1%
C[C@H]1CN([C@@H](C)CO)S(=O)(=O)c2ccc(C3=CCCC3)cc2O[C@@H]1CN(C)Cc1ccccc1 | 103% (active)
CCc1cnc(N2[C@H](C#N)[C@H](c3ccc(C4=CCCC4)cc3)[C@@H]2CO)s1 | 7.03%
CC(C)(O)C#Cc1ccc([C@@H]2[C@H](CO)N3CCCCN(C(=O)c4cccc(F)c4)C[C@@H]23)cc1 | 1.66%
COc1ccccc1-c1ccc2c(c1)O[C@H](CN(C)S(=O)(=O)c1ccc(C)cc1)[C@@H](C)CN([C@H](C)CO)S2(=O)=O | 31.1% (active)
C[C@@H]1CN([C@@H](C)CO)C(=O)c2cc(NC(=O)Nc3ccc4c(c3)OCO4)ccc2O[C@@H]1CN(C)Cc1ccc(Oc2ccccc2)cc1 | 103% (active)
C[C@H](CO)N1C[C@H](C)[C@H](CN(C)S(=O)(=O)c2ccc(F)cc2)OCCCC[C@H](C)Oc2ccc(NS(=O)(=O)c3ccc(Cl)cc3)cc2C1=O | 18.4%
CN(C)C(=O)c1ccc(-c2ccc([C@H]3[C@@H](CO)N4CCCCN(CC5CC5)C[C@H]34)cc2)cc1 | -3.83%
C[C@H]1CCCCO[C@@H](CN(C)S(=O)(=O)c2cccs2)[C@@H](C)CN([C@@H](C)CO)C(=O)c2cc(NS(=O)(=O)c3ccc(Cl)cc3)ccc2O1 | 11.8%
C[C@@H](O)C#Cc1ccc([C@@H]2[C@H](CO)N3CCCCN(S(=O)(=O)c4ccccc4)C[C@@H]23)cc1 | 3.32%
C[C@H]1CN([C@@H](C)CO)S(=O)(=O)c2ccc(C3=CCCCC3)cc2O[C@@H]1CN(C)Cc1ccccc1 | 106% (active)
O=C(C[C@H]1CC[C@@H]2[C@H](COC[C@H](O)CN2Cc2ccc(Oc3ccccc3)cc2)O1)N1CCN(c2ccccc2)CC1 | 104% (active)
